# Sa ugtP lethal – compounds lethal to S. aureus RN4220 ugtP deletion mutant | OD600 growth, 16 h | growth inhibition, % (test concentration not listed) | 330,000 compounds, 0.54% hits; in the data active = growth inhibition above about 68%;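 note: plate controls were untreated wells for no effect and antibiotic for full effect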
# SSB-PriA inh – blocks PriA binding to SSB C-terminal tail | AlphaScreen SSBct-PriA binding, biotinylated peptide | inhibition, % at 33 µM | 430,000 compounds, 0.6% hits | AID 1272365; in the data active = inhibition mostly above about 37%, no sharp cut-off; inactive = mostly below about 20%;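 note: plate controls were negative control peptide for no effect and reference peptide for full effect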
# Mtb hypoxia inh – reduces hypoxia-regulated biosensor signal in M. tuberculosis; 300,000 compounds, 0.1% hits; M. tuberculosis hypoxia-regulated fluorescent reporter, fluorescence; fluorescence inhibition, % (no concentration beside the values); in the data active = fluorescence inhibition mostly above about 23%, no sharp cut-off; inactive = mostly below about 17%
# Sa RN4220 lethal – S. aureus RN4220 growth inhibition; OD600, 16 h; inhibition, % (no concentration beside the values); 330,000 compounds, 0.33% hits; in the data active = inhibition above about 85%;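 note: plate controls were untreated cells for no effect and reference antibiotic for full effect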
# CCHFV vOTU inh – blocks the CCHF virus ovarian tumor domain protease | inhibition, % at 11.5 µM | CCHFV vOTU protease, Pep-AMC fluorescence | AID 651958 | 370,000 compounds, 0.55% hits; in the data active = inhibition above about 30%; note: 0% = vehicle wells with enzyme and 100% = no enzyme wells
# * = called active by the depositor; nt = no result given; + = active, no number; ! = repeats disagree. An excerpt weighted towards active compounds, which were near 1.4% of everything screened.
SMILES,Sa ugtP lethal,SSB-PriA inh,Mtb hypoxia inh,Sa RN4220 lethal,CCHFV vOTU inh
COC(=O)c1ccc(C(=O)N2CC[C@@]3(CC(=O)c4ccccc4O3)C2)cc1,nt,-1,nt,nt,nt
COc1ccc(N2CCN(CCCNC(=O)C(=O)c3c[nH]c4ccccc34)CC2)cc1,8,48*,0,4,21
COc1cc(Cc2cnc(N)nc2N)cc(OC)c1OC,100*,-8,-1,98*,-3
O=S(=O)(CCc1ccccc1)NCC(c1ccsc1)N1CCCCCC1 (centres undefined),nt,1,nt,nt,nt
O=C(Nc1nc(-c2ccc(Cl)s2)cs1)c1cccs1,99*,-14,7,54,-4
Cn1c(=O)oc2ccc(S(=O)(=O)N3CCc4oncc4C3)cc21,nt,-2,nt,nt,nt
CCOC(=O)C1CCCN(S(=O)(=O)c2ccc(Br)c(OCC)c2)C1 (centres undefined),nt,-4,nt,nt,nt
COc1ccc(NC(=O)/C(Cl)=C(/Cl)S(=O)(=O)Cc2ccc(C)cc2)cn1,98*,-3,nt,37,nt
CN(Cc1ccco1)S(=O)(=O)c1ccc(C(=O)Nc2nc3cc4c(cc3s2)OCCO4)cc1,nt,0,nt,nt,nt
Cc1nc(SCc2ccccc2F)c2cnn(-c3ccccc3)c2n1,+,nt,-2,97,nt
CCOC(=O)c1c(N=Cc2cccc(C)c2O)sc2c1CCN(C)C2,2,32,5,6,nt
COCCCn1c(NS(=O)(=O)c2ccccc2)c(S(=O)(=O)c2ccc(C)cc2)c2nc3ccccc3nc21,nt,72*,nt,nt,nt
O=C(COC(=O)c1cccs1)Nc1cccc(S(=O)(=O)NC2=NCCCCC2)c1,9,-14,4,0,0
CCN(Cc1cnc2ccccn12)S(=O)(=O)N(C)C,nt,-6,nt,nt,nt
CCc1nnc(NC(=O)c2nn(-c3ccccc3)nc2C)s1,0,-14,13,1,-11
CCCN1CCCc2cc(CCNC(=O)CCc3ccc(OC)cc3)ccc21,nt,66*,nt,nt,nt
O=C(CCc1ccccc1)Nc1c(C(=O)Nc2cccc(Cl)c2)oc2ccccc12,nt,2,nt,nt,nt
Cc1sc2ncnc(SCC(=O)Nc3c(C)n(C)n(-c4ccccc4)c3=O)c2c1C,nt,84*,nt,nt,nt
Cc1cc2cccnc2c2ncccc12,nt,163*,nt,nt,nt
Cc1ccc(S(=O)(=O)Nc2ccc3c4c(cccc24)CC3)c(C)c1,7,17,nt,15,-2
O=C(Nc1nc(-c2ccccn2)cs1)C(c1ccccc1)c1ccccc1,nt,37,nt,nt,nt
CO[C@@H](CNC(=O)Cc1ccsc1)c1ccc(Cl)s1,nt,-3,nt,nt,nt
CCOC(=O)c1ccc(NC(=O)CS(=O)(=O)c2ccc(Cl)cc2)cc1,nt,-4,nt,nt,nt
Cc1nc2cc(NC(=O)c3ccc(N4CCCC4)nn3)ccc2s1,nt,-3,nt,nt,nt
COc1ccc(Br)cc1C1NC(=O)NC1=O (centres undefined),nt,47*,nt,nt,nt
SMILES,Sa ugtP lethal,SSB-PriA inh,Mtb hypoxia inh,Sa RN4220 lethal,CCHFV vOTU inh
O=C(Nc1nnc(-c2ccccc2Cl)s1)c1cccs1,nt,-13,nt,nt,nt
COc1ccc(-c2cn3nc(SCC(=O)Nc4cc(OC)ccc4OC)ccc3n2)cc1,nt,-9,nt,nt,nt
O=[N+]([O-])c1ccccc1NC(=S)NN=Cc1ccc(O)c(O)c1,-10,42*,17,7,nt
CCCCn1c(NS(=O)(=O)c2ccccc2)c(S(=O)(=O)c2ccccc2)c2nc3ccccc3nc21,nt,64*,nt,nt,nt
Cn1c(O)c(C=C2C=NN=C2c2ccccc2)sc1=S,nt,-4,nt,nt,nt
O=C(c1ccccc1F)n1c2c(c3ccccc31)CCCC2,93*,-12,1,-12,-3
CCOc1ccc(S(=O)(=O)Nc2ccc(Nc3ccc(-n4cccn4)nn3)cc2)cc1,nt,70*,nt,nt,nt
C/C(=N/NC(=S)NCc1ccco1)c1ccco1,nt,43*,nt,nt,nt
CCCc1ccc(Oc2cn[nH]c2-c2ccc(O)cc2O)cc1,90*,19,-4,67,4
N#Cc1cc(Br)ccc1O,nt,-8,nt,nt,nt
NC(N)=NS(=O)(=O)c1ccc(NC(=S)NC(=O)c2ccccc2)cc1,+,2,3,93,-1
CCOC(=O)c1sc(NC(=O)c2ccc(-n3cncn3)nn2)nc1C,nt,-21,nt,nt,nt
COC(=O)CC(C(=O)Nc1ccc(C)cc1Br)N1CCN(C)CC1 (centres undefined),nt,-9,nt,nt,nt
O=[N+]([O-])c1cc(Br)c(O)c(C=NNc2nc3ccccc3s2)c1,84*,7,7,67,nt
Cc1ccc(OCc2nc(C#N)c(N3CCC(C(N)=O)CC3)o2)cc1,nt,56*,nt,nt,nt
O=C(CSC1CCCC1)N1CCN(C(=O)C2CC2c2ccc3c(c2)OCO3)CC1 (centres undefined),nt,-10,nt,nt,nt
O=C(COc1ccc(Cl)cc1)N1CCC[C@H](Oc2cccnn2)C1,nt,-13,nt,nt,nt
Cc1ccc(S(=O)(=O)c2cnc3cc4c(cc3c2N2CCC(C)CC2)OCCO4)cc1,nt,-2,nt,nt,nt
O=C(COc1cccc2ccc(N3CCN(c4ccccc4)CC3)nc12)Nc1ccc2c(c1)OCO2,nt,-12,nt,nt,nt
COc1cc(C(=O)Nc2cc(S(=O)(=O)N3CCOCC3)ccc2N2CCOCC2)ccc1OC(F)F,0,-4,23*,5,1
COCCN1CCCc2ccc(NS(=O)(=O)c3cccc(C)c3)cc21,nt,4,nt,nt,nt
O=C(CSc1ccccn1)Nc1nonc1[N+](=O)[O-],86*,-9,nt,40,17
CN(CC(=O)Nc1ccc(F)cc1)C(=O)COC(=O)c1cccc(N(C)C)c1,1,1,7,1,11
S=C(Nc1ccc2nccnc2c1)N1CCOCC1,5,71*,5,6,-14
O=C(O)CCc1ccc(O)c2ncccc12,nt,114*,nt,nt,nt
SMILES,Sa ugtP lethal,SSB-PriA inh,Mtb hypoxia inh,Sa RN4220 lethal,CCHFV vOTU inh
Cc1csc(CN2CCNCC2)n1,nt,3,nt,nt,nt
Nc1c(NC2CCCCC2)c2ccccc2oc1=O,1,50*!,4,0,-12
CCOc1ccc(C=NNC(=O)Cc2cccs2)cc1,8,nt,2,5,nt
CC(C)(C)OC(=O)NCc1ccc(CNC(=O)c2[nH]cnc2C(=O)Nc2ccccc2F)cc1,nt,nt,nt,nt,16
CCCNC(=O)C(=O)NCCc1ccc2c(c1)CCCN2CCC,nt,3,nt,nt,nt
CCOC(=O)N1CCC(Nc2cc(C)nc3c(-c4ccccc4OC)c(C)nn23)CC1,13,104*,2,3,2
CCCN1CCCc2cc(CCNC(=O)Cc3ccc(F)cc3)ccc21,nt,73*,nt,nt,nt
